Compound activity deposited in PubChem by National Center for Advancing Translational Sciences (NCATS).
Most compounds without a hit are left out; they make up all but 19% or so of the library.
Lassa entry inh: qHTS for Inhibitors of binding or entry into cells for Lassa Virus; Lassa virus pseudotype entry inhibition, cell reporter; AID 540256, 2011; Potency, µM (highest dose often 37.9 µM), actives largely listed as inhibitors; hit rate 1.2% among 300,000; calls by dose curve; tested in HEK293 cells; note: nearly all actives have a fitted effect of over 50% in size
Shiga toxin inh: A qHTS for Small Molecule Inhibitors of Shiga Toxin; Vero cells, Shiga toxin protein synthesis inhibition reporter; inhibition, % at 38.7 µM; hit rate 9.2% among 290,000; AID 2315, 2010; in the data active = inhibition mostly above about 28%, no sharp cut-off; inactive = mostly below about 43%
Pf growth 48h: Primary qHTS for delayed death inhibitors of the malarial parasite plastid, 48 hour incubation; P. falciparum luciferase growth in erythrocytes, 48 h; Potency, µM (highest dose often 28.7 µM), hits mostly inhibitors; hit rate 5.9% among 310,000
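A one-generation exposure of luciferase-tagged malaria parasites in RPMI 1640/Albumax erythrocyte culture, 37 C and 5% CO2. Inhibition is inferred from decreased luminescence after adding detection reagent.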
Marburg entry inh: qHTS for inhibitors of binding or entry into cells for Marburg Virus | Marburg virus pseudotyped entry inhibition, cell reporter | Potency, µM (doses to about 37.8 µM), most hits filed as inhibitors | hit rate 1.8% among 300,000 | AID 540276, 2011; calls by dose curve; tested in HEK293 cells
Pf growth 96h: Primary qHTS for delayed death inhibitors of the malarial parasite plastid, 96 hour incubation | P. falciparum luciferase reporter growth, 96 h | Potency, µM (doses to about 28.7 µM), usual class: inhibitors | hit rate 6.9% among 320,000
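96 h incubation, 37 C, 5% CO2, of luciferase-reporter P. falciparum-infected RBCs (2% hematocrit, 0.05% parasitemia final) with test compounds; endpoint luminescence.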
CHX counter: Cycloheximide Counterscreen for Small Molecule Inhibitors of Shiga Toxin; AID 2314, 2010; max response, %; cell reporter, cycloheximide protein synthesis inhibition counterscreen; hit rate 12% among 300,000; in the data active = max response mostly above about 13%, no sharp cut-off; inactive = mostly below about 14%; note: read at 38.3 µM for the half of the compounds with a filed dose
Large screens that a line does not name were inactive. Unless noted, calls come from the whole dose curve; as a rule, active = well fitted inhibition curve with a large enough effect; inconclusive = small, poorly fitted or top-dose-only effect, or another doubt; inactive = no such curve, though single readings can be large or run the other way.

O=C(N/N=C/c1ccc(Br)cc1)c1ccc(F)cc1	Shiga toxin inh 47, Pf growth 48h inconclusive, Marburg entry inh inconclusive, CHX counter 35
Cc1c(C(=O)N(C)C)sc2c1c(=O)n(-c1ccc(Cl)c(Cl)c1)c(=O)n2CC(=O)C(C)(C)C	none (no result: Shiga toxin inh, Pf growth 48h, Marburg entry inh, Pf growth 96h, CHX counter)
C/C(=N\NC(=O)c1cc(O)ccc1O)c1cccc(NC(=O)c2cccc(Cl)c2)c1	Shiga toxin inh 71, Pf growth 96h inconclusive, CHX counter 41 (no result: Lassa entry inh, Marburg entry inh)
CC(=O)N1CCN(C(=O)CCc2c[nH]c3ccccc23)CC1	none
Cc1onc(-c2ccccc2Cl)c1C(=O)OCC(=O)Nc1ccc2c(c1)OCO2	Pf growth 48h inconclusive, Pf growth 96h inconclusive
CCCC(=O)Nc1ccc(NC(=O)c2cccc(OC)c2)cn1	Pf growth 96h inconclusive
Cc1cccc(N2CCN(C(=O)c3cccc(NC4=NC5CS(=O)(=O)CC5S4)c3)CC2)c1C (centres undefined)	Pf growth 96h inconclusive (no result: Lassa entry inh, Marburg entry inh)
COc1ccc(OC)c(/C=N/NC(=O)c2cnccn2)c1	Shiga toxin inh 69.2
O=C1C2CC=CCC2C(=O)N1CC(=O)N(Cc1ccccc1)C1CCS(=O)(=O)C1 (centres undefined)	Marburg entry inh inconclusive
CC(=O)c1ccccc1NS(=O)(=O)c1ccc2c(c1)CC(=O)N2	Pf growth 48h inconclusive, Pf growth 96h 4.65µM (no result: Lassa entry inh, Shiga toxin inh, Marburg entry inh, CHX counter)
COc1cccc(NC(=O)c2ccc3nc(C)sc3c2)c1	Shiga toxin inh 60, Pf growth 96h inconclusive, CHX counter 38 (no result: Lassa entry inh, Marburg entry inh)
COc1ccc(N2CCN(C(CNC(=O)C(=O)NC3CC3)c3ccco3)CC2)cc1 (centres undefined)	Lassa entry inh inconclusive, Marburg entry inh inconclusive (no result: Shiga toxin inh, CHX counter)
COc1cc(CCC(=O)Nc2ccc(Cl)c(C(F)(F)F)c2)cc(OC)c1OC	Pf growth 48h inconclusive, Marburg entry inh inconclusive, Pf growth 96h inconclusive
Brc1ccc2c(c1)OCCOCCOCCOCCOCCO2	Pf growth 96h 10µM
CCCN1C(=O)c2cc(C(=O)Nc3cccc(C(C)=O)c3)ccc2C1Nc1cccc(C(C)=O)c1 (centres undefined)	Pf growth 48h inconclusive, Pf growth 96h inconclusive (no result: Lassa entry inh, Marburg entry inh)
O=C(NCCSc1ccccc1)c1ccccc1	Lassa entry inh inconclusive, Shiga toxin inh 114, Marburg entry inh inconclusive, CHX counter 31 (no result: Pf growth 96h)
O=S(=O)(c1cccs1)N1CCC(Cc2ccccc2)CC1	none
Nc1nonc1-c1noc(COc2ccccc2Cl)n1	Lassa entry inh inconclusive, Shiga toxin inh 83, Pf growth 96h inconclusive, CHX counter 23
COc1ccc(Nc2nc(N)c3cc(OC)c(OC)cc3n2)cc1	Marburg entry inh 11µM (no result: Shiga toxin inh, Pf growth 48h, Pf growth 96h, CHX counter)
COc1ccc(OC)c(NC(=O)COC(=O)CSc2ccc(Cl)cc2)c1	Marburg entry inh inconclusive
COc1ccc2cc(OC)c(C(=O)N3CCOCC3)cc2c1	none
Cc1nc(NC(=O)CSc2nc(N)cc(N)n2)sc1C	none
Cc1cccc(C)c1OCC1CNC(=O)O1 (centres undefined)	none
O=C(O)/C=C\C(=O)Nc1cccc(C(=O)Nc2cccc(O)c2)c1	Shiga toxin inh 77, Marburg entry inh inconclusive, CHX counter 28
COc1ccc(C2=NN(C(C#N)c3ccc(OC)cc3)C(c3ccccc3)C2)cc1 (centres undefined)	Lassa entry inh inconclusive, Shiga toxin inh 83, Marburg entry inh inconclusive, CHX counter 33
CSc1ccccc1C(=O)C1CCCN(C(=O)CCN2CCCO2)C1 (centres undefined)	Pf growth 96h 5.2µM
CC1(C)N([O-])C(c2cccs2)=C[N+]1=O	Pf growth 96h 10µM
CCOc1ccc(NC(=O)CN(C)C(=O)c2cc(C)oc2C)cc1OCC	none (no result: Shiga toxin inh, CHX counter)
COc1ccc(Nc2nc(NC(C)(C)C)nc(N3CCCC3)n2)c(OC)c1	Marburg entry inh 5.17µM, Pf growth 96h 4.65µM (no result: Pf growth 48h)
COc1ccc(/C=C/C(=O)c2ccccc2O)cc1CN1CCOCC1	Lassa entry inh inconclusive, Marburg entry inh 11µM, Pf growth 96h 10µM (no result: Pf growth 48h)
CC(C)[C@H](NC(=O)C1CCN(S(=O)(=O)c2ccccc2)CC1)C(=O)NCc1ccccn1	none
COc1ccc(/C=N/NC(=O)CCn2cnc(-c3ccccc3)c2-c2ccccc2)cc1	Lassa entry inh 2.3µM, Pf growth 48h inconclusive, Marburg entry inh 18µM
CCN(CC)C(=O)C1CCCN(c2ccc([N+](=O)[O-])cc2[N+](=O)[O-])C1 (centres undefined)	none (no result: Lassa entry inh, Marburg entry inh)
COc1cc2[nH]c(=O)n(CCCC(=O)NCCc3ccccc3)c(=O)c2cc1OC	Lassa entry inh 1.4µM, Pf growth 48h inconclusive, Marburg entry inh inconclusive, Pf growth 96h 5.2µM
Cc1ccc(-n2c(SCC(=O)Nc3cccc(S(N)(=O)=O)c3)nc3ccccc32)cc1	Lassa entry inh inconclusive, Marburg entry inh inconclusive
CC1CN(C(=O)c2nn(C)cc2[N+](=O)[O-])CC(C)O1 (centres undefined)	none
Cc1nnc(SCCOc2ccccc2)s1	CHX counter 25.7
COC(=O)C1CCN(Cc2cc(=O)oc3cc(C)c(Cl)cc23)CC1	none (no result: Lassa entry inh, Marburg entry inh)
Cc1ccc2nc(COc3ccccc3NC(=O)COc3ccccc3Cl)cc(=O)n2c1	none (no result: Shiga toxin inh, Pf growth 48h, Marburg entry inh, Pf growth 96h, CHX counter)
Cn1c(-c2ccc(Br)o2)nc2cc(Br)ccc21	Lassa entry inh inconclusive, Shiga toxin inh 104, Marburg entry inh inconclusive, CHX counter 52
COC(=O)CN(C#N)c1nc(NCc2ccccc2)nc(OC)n1	Pf growth 48h 9.3µM, Pf growth 96h inconclusive (no result: Lassa entry inh, Marburg entry inh)
O=c1ccn(Cc2ccccc2)c2ccccc12	Pf growth 96h inconclusive (no result: Lassa entry inh, Marburg entry inh)
Cc1cccc(CSc2nc3ccncc3n2CC(=O)Nc2cc(C)cc(C)c2)c1	Lassa entry inh inconclusive, Pf growth 96h 8.3µM
C=CCSc1nnc(-c2c[nH]c3ccccc23)n1CC	Pf growth 96h inconclusive (no result: Lassa entry inh, Pf growth 48h)
CCCCc1nnc(SCC(=O)Nc2nccs2)n1C	Pf growth 96h 10µM
NC(=O)CSc1ncc(-c2ccccc2)[nH]1	Lassa entry inh inconclusive, Shiga toxin inh 79, Pf growth 96h inconclusive, CHX counter 14
COc1ccccc1/C=N/OCc1ccc(C#N)cc1	none
CCOCCOC(=O)c1[nH]c2c(c1C)C(=O)CC(c1ccc(OC)c(OC)c1)C2 (centres undefined)	Lassa entry inh inconclusive, Pf growth 48h inconclusive, Marburg entry inh inconclusive, Pf growth 96h 1.5µM
COc1ccc(/C=N/NC(=O)C[n+]2ccccc2)c(OC)c1	none (no result: Lassa entry inh, Marburg entry inh)
Cc1ccc2[nH]c(=O)c(CN(CCN3CCOCC3)C(=O)Nc3ccc(F)cc3)cc2c1	none (no result: Pf growth 96h)
N#Cc1c(-c2ccccc2)no[n+]1[O-]	Marburg entry inh 11µM (no result: Lassa entry inh, Shiga toxin inh, Pf growth 48h, Pf growth 96h, CHX counter)
O=C(OCCc1cc2ccccc2c(=O)o1)c1ccc2c(c1)OCO2	none (no result: Lassa entry inh, Shiga toxin inh, Marburg entry inh, CHX counter)
O=C(NCCN1CCCC1)c1cccc(Cl)c1	none
Cc1cc2ccccc2cc1C(=O)c1ccccc1	Marburg entry inh inconclusive (no result: Shiga toxin inh, Pf growth 48h, Pf growth 96h, CHX counter)
CCOc1ccc(-c2noc(COC)n2)cc1OC	Pf growth 96h inconclusive, CHX counter 20.6
O=C(NC(=S)N1CCOCC1)c1cc2ccccc2o1	Shiga toxin inh 70, Marburg entry inh inconclusive, CHX counter 12
CC(=O)Nc1ccccc1OCC(=O)c1ccc2c(c1)OCO2	Shiga toxin inh 79, CHX counter 43
COc1ccc(NS(=O)(=O)c2ccc(NS(=O)(=O)c3cccs3)cc2)c(OC)c1	none
Cc1ccc2nc(NC(=O)C3CCN(S(=O)(=O)c4cnc[nH]4)CC3)sc2c1	Lassa entry inh inconclusive, Marburg entry inh inconclusive, Pf growth 96h 11.7µM
